Each structure is given as a SMILES string. A number with no mark means an inactive call.

What all share (test): log2 ratio of Biotin-Ahx-Ub-VS probe labelling (fragment/DMSO); higher = less target engagement (more negative = stronger competition), active = hit call of the paper (q ≤ 0.05, log2 ratio ≤ -1)
Common to all, as to conditions: compound concentration: 200 uM; treatment time: 3 h

One experiment concerns the target T1, OTUD6B (UniProt Q8N6M0).
T1 sequence (whole entry): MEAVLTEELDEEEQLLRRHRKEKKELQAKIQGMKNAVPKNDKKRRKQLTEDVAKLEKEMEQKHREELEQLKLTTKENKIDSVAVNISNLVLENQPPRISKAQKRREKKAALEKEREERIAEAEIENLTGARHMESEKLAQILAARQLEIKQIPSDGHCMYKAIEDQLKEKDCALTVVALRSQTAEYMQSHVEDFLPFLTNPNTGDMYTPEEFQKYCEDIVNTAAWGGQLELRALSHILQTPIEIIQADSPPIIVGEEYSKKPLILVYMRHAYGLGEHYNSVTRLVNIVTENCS
In outline:
(§1)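 Using Biotin-Ahx-Ub-VS at 0.5 µM final for 1 h, DUBs were labelled in HEK293T lysate (495 µg per sample) that had first been treated in triplicate with fragment at 200 µM or vehicle for 3 h. NeutrAvidin enrichment, LysC and trypsin digestion and diaPASEF LC-MS/MS followed. Spectronaut label-free quantities were global-median-normalised. Values are average log2 fragment/vehicle ratios by unpaired t-test, using proteins with ≥2 unique peptides.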

The next experiment deals with T2, OTUD7B (UniProt Q6GQQ9).
T2 sequence (whole entry): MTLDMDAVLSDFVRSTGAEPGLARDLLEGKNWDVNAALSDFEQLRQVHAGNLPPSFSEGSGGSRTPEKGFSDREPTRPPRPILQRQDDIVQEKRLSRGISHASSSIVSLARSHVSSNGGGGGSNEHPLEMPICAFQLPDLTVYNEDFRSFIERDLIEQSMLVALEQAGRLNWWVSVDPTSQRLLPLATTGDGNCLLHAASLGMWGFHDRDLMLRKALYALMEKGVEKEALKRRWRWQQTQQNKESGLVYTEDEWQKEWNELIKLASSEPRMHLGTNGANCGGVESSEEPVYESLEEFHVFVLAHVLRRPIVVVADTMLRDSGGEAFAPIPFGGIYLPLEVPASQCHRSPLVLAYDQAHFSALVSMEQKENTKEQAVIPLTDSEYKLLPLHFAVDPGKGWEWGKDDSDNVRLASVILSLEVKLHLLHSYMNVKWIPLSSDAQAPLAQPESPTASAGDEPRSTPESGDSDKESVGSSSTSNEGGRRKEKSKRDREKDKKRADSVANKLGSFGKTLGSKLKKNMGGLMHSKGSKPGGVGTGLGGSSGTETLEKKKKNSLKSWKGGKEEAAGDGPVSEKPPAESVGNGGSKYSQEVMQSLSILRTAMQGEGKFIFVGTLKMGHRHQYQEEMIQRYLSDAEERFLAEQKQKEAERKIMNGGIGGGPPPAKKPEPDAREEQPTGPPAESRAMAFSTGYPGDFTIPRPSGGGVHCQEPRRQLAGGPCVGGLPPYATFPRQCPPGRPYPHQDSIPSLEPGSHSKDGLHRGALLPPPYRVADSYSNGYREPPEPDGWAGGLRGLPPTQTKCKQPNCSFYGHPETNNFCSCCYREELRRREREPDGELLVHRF
The essentials: as §1

The target in another experiment is PRPF8 (UniProt Q6P2Q9). In outline:
as §1

A further experiment concerns the target T3, PSMD7 (UniProt P51665).
T3 sequence (whole entry): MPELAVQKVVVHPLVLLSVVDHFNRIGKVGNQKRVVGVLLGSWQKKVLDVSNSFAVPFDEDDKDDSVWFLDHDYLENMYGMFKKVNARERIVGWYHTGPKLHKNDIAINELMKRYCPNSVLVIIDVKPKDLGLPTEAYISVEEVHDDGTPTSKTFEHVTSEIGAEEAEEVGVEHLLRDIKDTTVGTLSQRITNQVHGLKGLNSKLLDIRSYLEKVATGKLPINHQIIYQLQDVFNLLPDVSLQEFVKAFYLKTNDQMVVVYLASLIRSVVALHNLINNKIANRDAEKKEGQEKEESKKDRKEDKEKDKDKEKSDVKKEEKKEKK
In outline: as §1

Another experiment deals with UCHL1 (UniProt P09936). The essentials:
as §1

The target in another experiment is T4, UCHL3 (UniProt P15374).
T4 sequence (whole entry): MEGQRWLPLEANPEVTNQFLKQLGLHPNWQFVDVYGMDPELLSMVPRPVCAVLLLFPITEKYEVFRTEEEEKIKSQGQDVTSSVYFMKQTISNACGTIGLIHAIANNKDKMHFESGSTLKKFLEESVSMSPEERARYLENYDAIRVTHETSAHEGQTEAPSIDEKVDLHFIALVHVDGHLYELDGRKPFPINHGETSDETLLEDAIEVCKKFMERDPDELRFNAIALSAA
In outline:
as §1

The target in the next experiment is T5, UCHL5 (UniProt Q9Y5K5).
T5 sequence (whole entry): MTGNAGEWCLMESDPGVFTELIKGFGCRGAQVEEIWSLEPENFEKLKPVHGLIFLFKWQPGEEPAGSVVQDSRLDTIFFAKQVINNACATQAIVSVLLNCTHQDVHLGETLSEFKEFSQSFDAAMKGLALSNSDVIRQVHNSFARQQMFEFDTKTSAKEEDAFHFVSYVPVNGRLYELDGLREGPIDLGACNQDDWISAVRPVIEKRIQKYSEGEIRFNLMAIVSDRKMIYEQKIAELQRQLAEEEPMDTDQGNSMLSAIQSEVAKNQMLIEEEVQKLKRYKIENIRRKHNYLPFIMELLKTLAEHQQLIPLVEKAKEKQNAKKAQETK
In outline: as §1

Another experiment deals with USP10 (UniProt Q14694). The essentials: as §1
Sequence of USP10 (Q14694 whole entry): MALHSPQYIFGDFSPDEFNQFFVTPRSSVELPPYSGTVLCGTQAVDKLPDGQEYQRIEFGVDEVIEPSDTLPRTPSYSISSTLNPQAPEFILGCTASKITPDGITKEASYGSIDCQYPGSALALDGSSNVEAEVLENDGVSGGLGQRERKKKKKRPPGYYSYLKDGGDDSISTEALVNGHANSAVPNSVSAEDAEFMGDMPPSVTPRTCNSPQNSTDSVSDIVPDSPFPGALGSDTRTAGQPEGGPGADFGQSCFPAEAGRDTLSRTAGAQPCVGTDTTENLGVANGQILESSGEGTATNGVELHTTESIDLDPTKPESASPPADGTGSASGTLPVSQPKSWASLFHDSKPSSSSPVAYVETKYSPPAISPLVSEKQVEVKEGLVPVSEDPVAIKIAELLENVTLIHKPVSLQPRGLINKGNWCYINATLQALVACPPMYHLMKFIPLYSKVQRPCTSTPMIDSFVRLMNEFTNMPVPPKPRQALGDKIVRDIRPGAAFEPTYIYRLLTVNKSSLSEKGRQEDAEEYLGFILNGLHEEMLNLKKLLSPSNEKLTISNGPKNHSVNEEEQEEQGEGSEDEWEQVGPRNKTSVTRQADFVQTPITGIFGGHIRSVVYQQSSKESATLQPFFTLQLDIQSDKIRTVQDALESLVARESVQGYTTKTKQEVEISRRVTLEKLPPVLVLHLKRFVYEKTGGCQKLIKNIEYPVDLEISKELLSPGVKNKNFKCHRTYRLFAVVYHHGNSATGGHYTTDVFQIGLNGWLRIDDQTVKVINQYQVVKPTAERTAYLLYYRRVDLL
Another experiment has as its target T6, USP15 (UniProt Q9Y4E8).
T6 sequence (whole entry): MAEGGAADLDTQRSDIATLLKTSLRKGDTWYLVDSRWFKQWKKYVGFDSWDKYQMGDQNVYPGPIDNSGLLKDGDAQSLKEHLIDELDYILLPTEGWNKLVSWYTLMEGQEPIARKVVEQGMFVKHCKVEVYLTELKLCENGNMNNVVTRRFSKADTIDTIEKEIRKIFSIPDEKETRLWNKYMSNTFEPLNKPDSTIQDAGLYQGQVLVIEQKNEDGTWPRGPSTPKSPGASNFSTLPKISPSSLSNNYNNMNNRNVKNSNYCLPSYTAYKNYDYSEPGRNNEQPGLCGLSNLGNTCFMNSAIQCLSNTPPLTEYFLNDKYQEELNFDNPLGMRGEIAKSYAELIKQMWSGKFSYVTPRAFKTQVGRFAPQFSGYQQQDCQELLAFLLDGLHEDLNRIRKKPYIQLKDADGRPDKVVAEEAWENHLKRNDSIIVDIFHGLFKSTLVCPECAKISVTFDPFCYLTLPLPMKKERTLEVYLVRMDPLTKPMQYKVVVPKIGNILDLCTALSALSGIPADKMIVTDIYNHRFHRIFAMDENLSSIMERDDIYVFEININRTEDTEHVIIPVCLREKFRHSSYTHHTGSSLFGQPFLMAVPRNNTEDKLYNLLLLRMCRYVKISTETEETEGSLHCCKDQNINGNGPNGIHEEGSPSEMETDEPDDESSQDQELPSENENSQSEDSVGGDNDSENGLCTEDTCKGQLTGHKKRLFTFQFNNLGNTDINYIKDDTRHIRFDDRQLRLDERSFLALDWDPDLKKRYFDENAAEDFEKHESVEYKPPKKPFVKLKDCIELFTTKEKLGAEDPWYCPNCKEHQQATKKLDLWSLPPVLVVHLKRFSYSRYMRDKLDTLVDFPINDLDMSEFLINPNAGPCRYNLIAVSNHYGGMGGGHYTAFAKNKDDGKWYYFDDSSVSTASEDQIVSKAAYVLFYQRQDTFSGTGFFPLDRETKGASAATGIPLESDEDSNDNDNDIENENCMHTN
In outline: as §1

The next experiment deals with USP16 (UniProt Q9Y5T5). The essentials:
as §1

Sequence of USP16 (Q9Y5T5 whole entry, looked up): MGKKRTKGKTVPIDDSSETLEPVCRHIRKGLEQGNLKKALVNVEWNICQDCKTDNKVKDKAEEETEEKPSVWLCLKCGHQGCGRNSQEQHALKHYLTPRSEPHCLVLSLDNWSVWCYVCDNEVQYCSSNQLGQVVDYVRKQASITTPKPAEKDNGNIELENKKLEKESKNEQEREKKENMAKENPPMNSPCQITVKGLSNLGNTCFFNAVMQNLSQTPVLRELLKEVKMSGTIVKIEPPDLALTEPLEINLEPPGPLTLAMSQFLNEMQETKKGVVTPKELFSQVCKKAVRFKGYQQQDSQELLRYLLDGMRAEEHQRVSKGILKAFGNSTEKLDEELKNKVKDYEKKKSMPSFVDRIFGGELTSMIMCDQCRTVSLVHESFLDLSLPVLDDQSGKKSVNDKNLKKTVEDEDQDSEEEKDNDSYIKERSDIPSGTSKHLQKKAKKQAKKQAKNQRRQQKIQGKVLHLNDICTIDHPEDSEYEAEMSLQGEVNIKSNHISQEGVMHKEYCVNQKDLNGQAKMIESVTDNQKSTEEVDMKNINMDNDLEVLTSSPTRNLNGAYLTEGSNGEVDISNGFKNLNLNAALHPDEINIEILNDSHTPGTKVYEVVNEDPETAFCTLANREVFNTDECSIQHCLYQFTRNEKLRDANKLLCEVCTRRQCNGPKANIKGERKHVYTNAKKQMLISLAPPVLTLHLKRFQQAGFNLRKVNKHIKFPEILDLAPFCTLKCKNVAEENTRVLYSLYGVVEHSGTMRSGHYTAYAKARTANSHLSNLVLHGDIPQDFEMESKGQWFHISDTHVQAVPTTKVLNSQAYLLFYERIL
Sequence of UCHL1 (P09936 whole entry, looked up): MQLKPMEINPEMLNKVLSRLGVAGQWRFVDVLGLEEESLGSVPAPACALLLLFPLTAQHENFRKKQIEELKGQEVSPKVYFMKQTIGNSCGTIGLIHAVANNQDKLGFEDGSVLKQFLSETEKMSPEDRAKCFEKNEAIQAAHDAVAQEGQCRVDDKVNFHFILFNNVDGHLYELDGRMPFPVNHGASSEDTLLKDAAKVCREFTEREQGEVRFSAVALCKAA

`O=C(CCl)N1CCC(C(O)c2ccc(F)cc2)CC1` (stereo not given): the “log2 ratio of Biotin-Ahx-Ub-VS probe labelling” value was 0.0694 in the experiment with OTUD6B; -0.134 with OTUD7B; -0.0885 with PRPF8; -0.0381 in the experiment with PSMD7; -1.31 (active) with UCHL1; 0.426 with UCHL3. Also, the “log2 ratio of Biotin-Ahx-Ub-VS probe labelling” value is 0.12 with UCHL5, -0.257 with USP10, 0.278 in the experiment with USP15 and 0.191 in the experiment with USP16.

(Values after the supplement of paper PMC11732987, “Enantioselective OTUD7B fragment discovery through chemoproteomics screening and high-throughput optimisation” (Communications Chemistry, 2025).)
